Screens (PubChem)
In the library only some 1.3% were active in any assay of this set; here they are far more common.
GCN5L2 inh: inhibitors of human GCN5L2 histone acetyltransferase | GCN5L2 HAT assay, ThioGlo1 CoA-SH fluorescence | 0.21% of 390,000 active | Potency, µM (highest dose often 58.9 µM), without a hit: top-dose activity change, negative = inhibition, actives largely listed as inhibitors | AID 504327; further: potency means the concentration at half of the fitted maximal effect
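GCN5L2 (20nM final) in 50mM HEPES, 0.1mM EDTA pH 7.5, 0.01% Tween-20 was preincubated 15 min at room temperature with compound, then given ThioGlo1 (50uM), H3(1-25) peptide (75uM) and acetyl-CoA (70uM); CoA-thiol fluorescence (Ex340/Em540) was read at 0 and 20 min.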
rTrxR1 inhibitor: rat TrxR1 inhibition | AID 588453 | O89049 | Potency, µM (titrated, usually from 114 µM), for the others: top-dose activity change, negative = inhibition, most hits filed as inhibitors | recombinant rTrxR1, NADPH fluorescence consumption, selenite substrate | 1% of 390,000 active; further: potency means the concentration at half of the fitted maximal effect; nearly all actives have a fitted effect of over 65% in size
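Rat TrxR1 (90 nM in the dispensed reagent) was pre-reduced with 400 uM NADPH for 5 min at room temperature, then incubated with compound for 15 min. After 400 uM selenite was added, NADPH fluorescence (Ex 340/Em 450 nm) was followed for 8 min.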
GALK inhibitor: galactokinase (human) inhibition; P51570; Potency, µM (highest dose often 57.5 µM), for the others: at the top dose activity change, negative = inhibition, most hits filed as inhibitors; AID 1868; Purified GALK, Kinase-Glo residual ATP luminescence; 0.007% of 270,000 active; further: potency means the concentration at half of the fitted maximal effect
Target sequence (P51570 whole entry, looked up): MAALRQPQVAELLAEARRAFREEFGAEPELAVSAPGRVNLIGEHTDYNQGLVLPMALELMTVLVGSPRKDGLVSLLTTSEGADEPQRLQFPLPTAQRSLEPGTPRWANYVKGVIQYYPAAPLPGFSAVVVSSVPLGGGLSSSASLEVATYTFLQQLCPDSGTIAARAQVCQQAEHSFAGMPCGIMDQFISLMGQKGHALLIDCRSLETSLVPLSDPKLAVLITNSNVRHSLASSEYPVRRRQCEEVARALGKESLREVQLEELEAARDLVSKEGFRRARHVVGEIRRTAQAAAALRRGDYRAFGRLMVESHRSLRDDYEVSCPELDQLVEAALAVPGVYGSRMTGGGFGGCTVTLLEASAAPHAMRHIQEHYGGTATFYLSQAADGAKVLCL
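5 nM enzyme, 35 uM ATP, 100 uM galactose, 20 mM HEPES pH8.0, 5 mM MgCl2; 1 h RT; residual ATP by Kinase-Glo Plus luminescence, qHTS format.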
TrxR1 substrate: substrates of rat thioredoxin reductase 1; O89049; purified TrxR1 substrate turnover, NADPH consumption readout; Potency, µM (doses to about 114 µM), for the others: at the top dose activity change, negative = substrate turnover; 0.01% of 390,000 active; further: potency means the concentration at half of the fitted maximal effect; nearly all actives have a fitted effect of over 50% in size
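Rat TrxR1, dispensed at 90 nM, was prereduced with 400 uM NADPH (final) for 5 min at ~22 deg C, then incubated with compound 15 min before 400 uM selenite. A first-read NADPH fluorescence drop versus no-compound background flagged substrates.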
Pin1 inhibitor: human Pin1 inhibition. Q13526. Pin1 FP peptide displacement, HiFluor488, 10 min. Potency, µM (titrated, usually from 115 µM), for inactives: at the highest dose activity, negative = inhibition, hits mostly inhibitors. 0.009% of 390,000 active. AID 504891; active means well fitted inhibition curve with a large enough effect in the polarisation, with a control signal flat, not every such curve was filed as active; inconclusive means small, poorly fitted or top-dose-only effect, or effect the other way, or a change in a side signal; inactive means no such curve, though single readings can be large or run the other way; the % refers to the polarisation; further: potency means the concentration at half of the fitted maximal effect
Target sequence (Q13526 whole entry, looked up): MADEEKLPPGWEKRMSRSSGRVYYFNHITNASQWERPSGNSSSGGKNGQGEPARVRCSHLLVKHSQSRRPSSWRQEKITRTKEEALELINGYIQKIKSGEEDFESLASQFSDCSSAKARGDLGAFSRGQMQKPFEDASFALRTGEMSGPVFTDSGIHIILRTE
Giardia killer: Giardia lamblia killing. Giardia lamblia trophozoite viability. activity change, % at 7.66 µM, hits read low. 0.15% of 340,000 active; in the data active means activity change below about -80%; inconclusive means between about -30% and that limit;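 further: parasites exposed to compound for two days anaerobically before the ATP read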
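Anaerobic 48 hrs incubation at 37 deg C of 100 trophozoites/well with test compounds; ATPLite 1-Step luminescence, 15-30 min RT, reports cellular ATP as viability.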
Numbers without * were called inactive; ? = inconclusive; nt = no result shown; [ ] = another dose, or the depositor's remark. Unless noted, the call rests on the fitted dose curve; in most records, active means well fitted curve in the direction sought with a large enough effect; inconclusive means small, poorly fitted or top-dose-only effect, or another doubt; inactive means no such curve, though single readings can be large; an effect the other way counts as inactive or inconclusive. On the % scale 0 is the no-effect control and ±100 the full control effect.

SMILES | GCN5L2 inh | rTrxR1 inhibitor | GALK inhibitor | TrxR1 substrate | Pin1 inhibitor | Giardia killer
CC(=O)N=c1sc2nc3ccccc3nc2n1N(C(C)=O)C(C)=O | -4% | 40µM* | -2% | 10% | 6% | -4
Cc1ccc(OCC(=O)N/N=C/C=C/c2ccco2)cc1C | -6% | 40µM* | -1% | -12% | 1% | -4
S=C(NCCCc1cnc[nH]1)NCCCN(Cc1ccc(Cl)cc1)c1ccc(-c2ccccc2)cn1 | nt | 89µM* | nt | -3% | -1% | -3
CCOC(=O)/C=C/C(=O)Nc1cccc([N+](=O)[O-])c1 | ? | 4µM* | 1% | -13% | -5% | 8
COc1cccc(C2C(C#N)=C(NC(=O)CCc3ccccc3)Oc3ccc4ccccc4c32)c1 (stereo not given) | nt | nt | nt | nt | -5% | nt
COc1ccc(Oc2c(C(F)(F)F)oc3c(CN4CCCC(C)C4)c(O)ccc3c2=O)cc1 (stereo not given) | 4% | 1% | nt | -6% | 0% | nt
O=C(NCc1ccco1)/C(=C\c1ccco1)NC(=O)c1ccc(Br)o1 | 0% | 7%[57.1 µM] | -1% | -11%[57.1 µM] | 3% | -1
Cc1cc(-c2cc(-c3ccc(Cl)cc3)nc(N)c2C#N)co1 | ? | ? | -6% | 42%[57.1 µM] | 24% | 11
CN1C(=O)CC(Nc2cccc3cccc(N)c23)C1=O (stereo not given) | -9% | 45µM* | -2% | 1% | -23% | 23
CCCCCOc1ccc(C(=O)CCN2CCOCC2)cc1 | -2% | 10µM* | -1% | 5%[57.1 µM] | -10% | -10
CCOc1cccc(N(C(=O)c2ccco2)C(C(=O)NC2CCCC2)c2cccnc2)c1 (stereo not given) | -16% | 10% | -2% | 2% | 2% | 10
Nc1nc(SCc2cccnc2)c2ncn(C3OC(CO)C(O)C3O)c2n1 (stereo not given) | nt | 6% | nt | -5% | 2% | -18
O=C(O)/C=C/C(=O)Nc1ccc(Oc2ncnc3cc(Cl)ccc23)nc1 | -15% | 56µM* | 4% | 4% | 0% | 1
Cc1cccc(C(=O)NC(=S)Nc2ccc(N3CCOCC3)cc2)c1 | 1% | 32µM* | -4% | -8% | -5% | -18
O=C(Nc1ccc(Cc2ccncc2)cc1)c1ccc([N+](=O)[O-])o1 | 2% | -17% | 3% | -4% | 1% | -88*
COc1ccc(C(CNC(=O)c2ccc3c(c2)OCCO3)N(C)C)cc1 (stereo not given) | -1% | 13% | -3% | 3% | 2% | -13
Cc1ccc(C2Nc3ccccc3-n3c(-c4ccccc4)c4c(=O)n(C)c(=O)n(C)c4c32)o1 (stereo not given) | -2% | -30% | nt | -3% | -3% | nt
CC(=O)Nc1ccc(SCC(CC(C)C)N2CCN(CCc3ccccc3)CCC2=O)cc1 (stereo not given) | nt | 19% | nt | -14% | 4% | 6
C[n+]1ccc(/C=N/Nc2nc(Cl)c(C#N)c(Cl)c2Cl)cc1 | -12% | 3.5µM* | -6% | -18% | 57% | -2
CCOC(=O)c1ccc(NC(=O)CCCc2nc(-c3cc(OC)c(OC)c(OC)c3)no2)cc1 | -2% | 16% | nt | 1% | -3% | nt
CCOc1ccc(C2C(C(N)=O)=C(C)Nc3nc(SCc4ccccc4)nn32)cc1 (stereo not given) | -10% | 25% | nt | -2% | -2% | nt
CCCCCCCN(C(=O)CCl)c1cccc(C)c1 | -5% | 40µM* | -1% | 4% | -3% | 7
COc1cc2nc(N3CCCCC3)nc(NC3CCN(Cc4ccccc4)CC3)c2cc1OC | nt | 1% | nt | 39% | nt | nt
CC(C)Oc1ccc(C(=O)Nc2nnc(SCC(=O)N3CCOCC3)s2)cc1 | 0% | -12% | -2% | -7% | -3% | -95*
CC(C)(C)c1ccc(S(=O)(=O)c2cnc(SCC(=O)Nc3ccc(F)c(Cl)c3)[nH]c2=O)cc1 | 28µM* | 6% | nt | 7%[0.457 µM] | nt | 5
CS(=O)(=O)c1ncc(Cl)c(C(=O)N(Cc2ccc(Cl)cc2)Cc2ccco2)n1 | 0% | 0.71µM* | nt | 12% | 1% | nt
